# Residue numbers refer to the chain shown, from its start.
# Legend:
# Experiment in all cases: yeast three-hybrid, YBZ-1, SC-Leu-His + 0.5 mM 3-AT, 4 days
# Conditions in all cases: tags: N-Gal4 AD-HA kept; label: inside an RPR1-promoter hybrid RNA with tandem MS2 sites; ssRNA
# PUM1 PUF domain R4-AHP = PUM1 PUF domain R4-AHP (Homo sapiens, UniProt Q14671 828-1176, N971A;Q975P)
# Outline: (§1)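 Each repeat of the Pumilio-1 PUF domain was randomized at its three base-contacting residues, and these libraries were co-expressed from a centromeric plasmid with matching RNA elements in strain YBZ-1. After four days on SC-Leu (input) or SC-Leu-His + 0.5 mM 3-AT (selection), the repeat regions were PCR-amplified and Illumina-sequenced. The interaction score compares variant frequency between input and selection as a log change, computed in log2 with a pseudocount of 1 for absent variants.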
# PUM1 PUF domain R7-GGK = PUM1 PUF domain R7-GGK (Homo sapiens, UniProt Q14671 828-1176, S1079G;N1080G;E1083K)
# Outline: as §1
# PUM1 PUF domain R4-QPS = PUM1 PUF domain R4-QPS (Homo sapiens, UniProt Q14671 828-1176, N971Q;H972P;Q975S)
# Outline: as §1
# PUM1 PUF domain R6-NRI = molecular target: T1, PUM1 PUF domain R6-NRI (Homo sapiens, UniProt Q14671 828-1176, Y1044R;Q1047I)
# T1 sequence: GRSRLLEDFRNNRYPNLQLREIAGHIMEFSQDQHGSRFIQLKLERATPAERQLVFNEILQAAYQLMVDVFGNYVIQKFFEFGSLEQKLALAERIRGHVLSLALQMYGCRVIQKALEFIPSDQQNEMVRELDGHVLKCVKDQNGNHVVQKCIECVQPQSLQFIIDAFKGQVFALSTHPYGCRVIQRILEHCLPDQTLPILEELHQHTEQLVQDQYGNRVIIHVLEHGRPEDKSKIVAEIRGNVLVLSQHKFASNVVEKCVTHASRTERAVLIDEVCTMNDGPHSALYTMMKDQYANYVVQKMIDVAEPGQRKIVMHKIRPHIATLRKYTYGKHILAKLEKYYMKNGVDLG
# Outline: as §1
# PUM1 PUF domain R3-SRP = PUM1 PUF domain R3-SRP (Homo sapiens, UniProt Q14671 828-1176, C935S;Q939P)
# Outline: as §1
# PUM1 PUF domain R6-HFS = molecular target: T2, PUM1 PUF domain R6-HFS (Homo sapiens, UniProt Q14671 828-1176, N1043H;Y1044F;Q1047S)
# T2 sequence: T1 sequence with N216H, R217F, I220S
# Outline: as §1
# PUM1 PUF domain R8-RFM = PUM1 PUF domain R8-RFM (Homo sapiens, UniProt Q14671 828-1176, N1122R;Y1123F;Q1126M)
# Outline: as §1
# PUM1 PUF domain R8-LYR = PUM1 PUF domain R8-LYR (Homo sapiens, UniProt Q14671 828-1176, N1122L;Q1126R)
# Outline: as §1
# PUM1 PUF domain R3-GRH = PUM1 PUF domain R3-GRH (Homo sapiens, UniProt Q14671 828-1176, C935G;Q939H)
# Outline: as §1
# PUM1 PUF domain R3-RAV = PUM1 PUF domain R3-RAV (Homo sapiens, UniProt Q14671 828-1176, C935R;R936A;Q939V)
# Outline: as §1
# PUM1 PUF domain R3-RQR = PUM1 PUF domain R3-RQR (Homo sapiens, UniProt Q14671 828-1176, C935R;R936Q;Q939R)
# Outline: as §1
# PUM1 PUF domain R5-HLY = PUM1 PUF domain R5-HLY (Homo sapiens, UniProt Q14671 828-1176, C1007H;R1008L;Q1011Y)
# Outline: as §1
# PUM1 PUF domain R1-KIM = PUM1 PUF domain R1-KIM (Homo sapiens, UniProt Q14671 828-1176, S863K;R864I;Q867M)
# Outline: as §1
# PUM1 PUF domain R1-NWV = PUM1 PUF domain R1-NWV (Homo sapiens, UniProt Q14671 828-1176, S863N;R864W;Q867V)
# Outline: as §1
# PUM1 PUF domain R2-IVF = PUM1 PUF domain R2-IVF (Homo sapiens, UniProt Q14671 828-1176, N899I;Y900V;Q903F)
# Outline: as §1
# PUM1 PUF domain R5-QNR = PUM1 PUF domain R5-QNR (Homo sapiens, UniProt Q14671 828-1176, C1007Q;R1008N;Q1011R)
# Outline: as §1
# PUM1 PUF domain R4-EWD = PUM1 PUF domain R4-EWD (Homo sapiens, UniProt Q14671 828-1176, N971E;H972W;Q975D)
# Outline: as §1
sequence,measurement,setting,value
GGCUAGAACUAGUGGAUCCCCCGGCGCCCGGCGGCUCGAGCCCGGGUAAGUGUACAUAGUCUGCAUGCCGCCGGGCGCCAUGCCUGCAGGUCGACUCUAGAAAACAUG,binding signal,PUM1 PUF domain R4-AHP,4.93 log2 enrichment (interaction score)
GGCUAGAACUAGUGGAUCCCCCGGCGCCCGGCGGCUCGAGCCCGGGUAAGUUUAAAUAGUCUGCAUGCCGCCGGGCGCCAUGCCUGCAGGUCGACUCUAGAAAACAUG,binding signal,PUM1 PUF domain R7-GGK,3.4 log2 enrichment (interaction score)
GGCUAGAACUAGUGGAUCCCCCGGCGCCCGGCGGCUCGAGCCCGGGUAAGUGUAUAUAGUCUGCAUGCCGCCGGGCGCCAUGCCUGCAGGUCGACUCUAGAAAACAUG,binding signal,PUM1 PUF domain R4-QPS,3.86 log2 enrichment (interaction score)
GGCUAGAACUAGUGGAUCCCCCGGCGCCCGGCGGCUCGAGCCCGGGUAAGUGUAAAUAGUCUGCAUGCCGCCGGGCGCCAUGCCUGCAGGUCGACUCUAGAAAACAUG,binding signal,PUM1 PUF domain R4-QPS,1.44 log2 enrichment (interaction score)
same,binding signal,PUM1 PUF domain R6-NRI,4.34 log2 enrichment (interaction score)
same,binding signal,PUM1 PUF domain R3-SRP,5.42 log2 enrichment (interaction score)
same,binding signal,PUM1 PUF domain R6-HFS,4.79 log2 enrichment (interaction score)
same,binding signal,PUM1 PUF domain R8-RFM,4.37 log2 enrichment (interaction score)
same,binding signal,PUM1 PUF domain R8-LYR,4.3 log2 enrichment (interaction score)
same,binding signal,PUM1 PUF domain R3-GRH,4.23 log2 enrichment (interaction score)
GGCUAGAACUAGUGGAUCCCCCGGCGCCCGGCGGCUCGAGCCCGGGUAAGUGUAAUUAGUCUGCAUGCCGCCGGGCGCCAUGCCUGCAGGUCGACUCUAGAAAACAUG,binding signal,PUM1 PUF domain R3-RAV,3.5 log2 enrichment (interaction score)
same,binding signal,PUM1 PUF domain R3-RQR,3.88 log2 enrichment (interaction score)
same,binding signal,PUM1 PUF domain R3-SRP,1.56 log2 enrichment (interaction score)
GGCUAGAACUAGUGGAUCCCCCGGCGCCCGGCGGCUCGAGCCCGGGUAAGUGUCAAUAGUCUGCAUGCCGCCGGGCGCCAUGCCUGCAGGUCGACUCUAGAAAACAUG,binding signal,PUM1 PUF domain R5-HLY,3.47 log2 enrichment (interaction score)
GGCUAGAACUAGUGGAUCCCCCGGCGCCCGGCGGCUCGAGCCCGGGUAAGUGAAAAUAGUCUGCAUGCCGCCGGGCGCCAUGCCUGCAGGUCGACUCUAGAAAACAUG,binding signal,PUM1 PUF domain R6-NRI,2.1 log2 enrichment (interaction score)
GGCUAGAACUAGUGGAUCCCCCGGCGCCCGGCGGCUCGAGCCCGGGUAAGUGUAAAUUGUCUGCAUGCCGCCGGGCGCCAUGCCUGCAGGUCGACUCUAGAAAACAUG,binding signal,PUM1 PUF domain R1-KIM,3.49 log2 enrichment (interaction score)
same,binding signal,PUM1 PUF domain R1-NWV,4.33 log2 enrichment (interaction score)
GGCUAGAACUAGUGGAUCCCCCGGCGCCCGGCGGCUCGAGCCCGGGUAAGUGUAAAGAGUCUGCAUGCCGCCGGGCGCCAUGCCUGCAGGUCGACUCUAGAAAACAUG,binding signal,PUM1 PUF domain R2-IVF,4.01 log2 enrichment (interaction score)
GGCUAGAACUAGUGGAUCCCCCGGCGCCCGGCGGCUCGAGCCCGGGUAAGUGUUAAUAGUCUGCAUGCCGCCGGGCGCCAUGCCUGCAGGUCGACUCUAGAAAACAUG,binding signal,PUM1 PUF domain R5-QNR,2.93 log2 enrichment (interaction score)
GGCUAGAACUAGUGGAUCCCCCGGCGCCCGGCGGCUCGAGCCCGGGUAAGUGUAGAUAGUCUGCAUGCCGCCGGGCGCCAUGCCUGCAGGUCGACUCUAGAAAACAUG,binding signal,PUM1 PUF domain R4-EWD,4.33 log2 enrichment (interaction score)
GGCUAGAACUAGUGGAUCCCCCGGCGCCCGGCGGCUCGAGCCCGGGUAAGCGUAAAUAGUCUGCAUGCCGCCGGGCGCCAUGCCUGCAGGUCGACUCUAGAAAACAUG,binding signal,PUM1 PUF domain R8-LYR,5.06 log2 enrichment (interaction score)

# — PMC8384837, “Expanding the binding specificity for RNA recognition by a PUF domain”
